Data from PubChem BioAssay (EPA / NIEHS).
Active and inactive are the calls of the source. The calls were made as follows: active = hit-call score of the fitted dose curve at least 0.9, where 1 is the maximum; inactive = score below 0.9.

Key:
Conditions in all cases: mRNA level, 48 h; actives raise or lower the signal
[1] = read-out: Fatty Acid-Binding Protein 1 (FABP1), FABP1 (gene 2168); test: LTEA_HepaRG_FABP1: Life Technologies and Expression Analysis (LTEA) Assay for Fatty Acid-Binding Protein 1 (FABP1) using HepaRG (AID 2283494)
In short: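 Values reflect bidirectional concentration-response fitting of FABP1 mRNA change against 0.5% DMSO controls. Human HepaRG cultures received eight half-log doses (top 100 uM) for 48 h; expression quantified by TaqMan qRT-PCR with housekeeping-gene normalization.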

[2] = read-out: Cytochrome P450 4A22 (Homo sapiens) (UniProt Q5TCH4); test: LTEA_HepaRG_CYP4A22: Life Technologies and Expression Analysis (LTEA) Assay for Cytochrome P450 4A22 (CYP4A22) using HepaRG (AID 2283495)
In short: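 Concentration-response (8 points, max 100 uM, 0.5% DMSO) in human HepaRG liver cells after 48 h exposure. CYP4A22 mRNA by TaqMan qRT-PCR with housekeeping-gene normalization.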

[3] = read-out: Cytochrome P450 7A1 (Homo sapiens) (UniProt P22680); test: LTEA_HepaRG_CYP7A1: Life Technologies and Expression Analysis (LTEA) Assay for Cytochrome P450 7A1 (CYP7A1) using HepaRG (AID 2283496)
In short: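 HepaRG, 48 h exposure, 8-pt half-log series from 100 uM, 0.5% DMSO vehicle, duplicates. Readout: TaqMan qRT-PCR mRNA vs three housekeeping genes; bidirectional curve fit against DMSO baseline.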

[4] = read-out: Glutamate-cysteine ligase catalytic (GCLC), GCLC (gene 2729); test: LTEA_HepaRG_GCLC: Life Technologies and Expression Analysis (LTEA) Assay for Glutamate-cysteine ligase catalytic (GCLC) using HepaRG (AID 2283498)
In short: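 Oxidative-stress marker GCLC is measured as mRNA change in human HepaRG liver cells after 48 h chemical treatment in 0.5% DMSO, eight concentrations from 100 uM. Activity is fitted bidirectionally against vehicle.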

[5] = read-out: growth arrest and DNA damage 45 (GADD45G), GADD45G (gene 10912); test: LTEA_HepaRG_GADD45G: Life Technologies and Expression Analysis (LTEA) Assay for growth arrest and DNA damage 45 (GADD45G) using HepaRG (AID 2283499)
In short: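 Concentration-response in HepaRG: 48 h dosing, 0.5% DMSO, highest level 100 uM. GADD45G expression by qRT-PCR, normalised to endogenous controls; bidirectional fit to DMSO.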

[6] = read-out: Glutamate-cysteine ligase regulatory (GCLM), GCLM (gene 2730); test: LTEA_HepaRG_GCLM: Life Technologies and Expression Analysis (LTEA) Assay for Glutamate-cysteine ligase regulatory (GCLM) using HepaRG (AID 2283500)
In short: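 Endpoint is GCLM transcript level by qRT-PCR, normalized to three housekeeping genes, after 48 h chemical exposure of human HepaRG cells (0.5% DMSO vehicle, top 100 uM, half-log dilutions). Fitting was bidirectional relative to DMSO.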

[7] = read-out: Glutathione S-transferase M3 (GSTM3), GSTM3 (gene 2947); test: LTEA_HepaRG_GSTM3: Life Technologies and Expression Analysis (LTEA) Assay for Glutathione S-transferase M3 (GSTM3) using HepaRG (AID 2283501)
In short: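 Expression of GSTM3 is determined by qRT-PCR in human liver HepaRG cells treated 48 h with an 8-point half-log range from 100 uM in 0.5% DMSO.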

[8] = read-out: Heat shock 70 kDa protein 1 (HSPA1A), gene 3303; test: LTEA_HepaRG_HSPA1A: Life Technologies and Expression Analysis (LTEA) Assay for Heat shock 70 kDa protein 1 (HSPA1A) using HepaRG (AID 2283502)
In short: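 Cells were plated and cultured for 48 h, then switched to serum-free induction medium. Chemicals were added at eight half-log concentrations up to 100 uM for 48 h. RNA was then isolated and HSPA1A measured by qRT-PCR with bidirectional curve fitting against DMSO.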

[9] = read-out: 3-Hydroxy-3-Methylglutaryl-CoA Synthase 2 (HMGCS2), HMGCS2 (gene 3158); test: LTEA_HepaRG_HMGCS2: Life Technologies and Expression Analysis (LTEA) Assay for 3-Hydroxy-3-Methylglutaryl-CoA Synthase 2 (HMGCS2) using HepaRG (AID 2283504)
In short: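 This steatosis marker was read as HMGCS2 mRNA change in HepaRG cells treated 48 h with up to 100 uM chemical. Normalisation used housekeeping genes; activity in either direction was fitted relative to 0.5% DMSO vehicle.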

HGF (gene 3082) = test: LTEA_HepaRG_HGF: Life Technologies and Expression Analysis (LTEA) Assay for Hepatocyte Growth Facto (HGF) using HepaRG (AID 2283505)
In short: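 Using HepaRG monolayers kept in 0.5% DMSO, chemicals were tested in duplicate over eight half-log concentrations from 100 uM for 48 h. Endpoint: HGF mRNA change relative to DMSO, normalized to ACTB/GAPDH/POLR2A.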

[10] = read-out: Insulin Like Growth Factor 1 (IGF1), IGF1 (gene 3479); test: LTEA_HepaRG_IGF1: Life Technologies and Expression Analysis (LTEA) Assay for Insulin Like Growth Factor 1 (IGF1) using HepaRG (AID 2283506)
In short: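 Cells are thawed, plated and cultured 48 h, then exposed in duplicate to chemical (highest 100 uM, half-log steps, 0.5% DMSO) for another 48 h. Total RNA is analysed by Fluidigm qRT-PCR for IGF1 expression relative to vehicle.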

[11] = read-out: Intercellular Adhesion Molecule 1 (ICAM1), ICAM1 (gene 3383); test: LTEA_HepaRG_ICAM1: Life Technologies and Expression Analysis (LTEA) Assay for Intercellular Adhesion Molecule 1 (ICAM1) using HepaRG (AID 2283507)
In short: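 Using the human liver line HepaRG, compounds are tested in duplicate over 48 h at concentrations up to 100 uM. Expression is determined by TaqMan qRT-PCR, normalized to endogenous controls, and analysed relative to 0.5% DMSO vehicle.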

[12] = read-out: Insulin-like growth factor-binding protein 1 (IGFBP1), IGFBP1 (gene 3484); test: LTEA_HepaRG_IGFBP1: Life Technologies and Expression Analysis (LTEA) Assay for Insulin-like growth factor-binding protein 1 (IGFBP1) using HepaRG (AID 2283508)
In short: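 HepaRG, 48 h, 8 conc. (max 100 uM, half-log), duplicates, 0.5% DMSO. Readout: TaqMan qRT-PCR, ACTB/GAPDH/POLR2A normalisation. Fit: bidirectional vs DMSO.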

[13] = read-out: Interleukin 6 (IL6), IL6 (gene 3569); test: LTEA_HepaRG_IL6: Life Technologies and Expression Analysis (LTEA) Assay for Interleukin 6 (IL6) using HepaRG (AID 2283509)
In short: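 Changes in IL6 mRNA, up or down relative to 0.5% DMSO controls, were derived from concentration-response curves in human HepaRG cells treated for 48 h at up to 100 uM, with ACTB, GAPDH and POLR2A as normalizers.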

[14] = read-out: Interleukin 6 Receptor (IL6R), IL6R (gene 3570); test: LTEA_HepaRG_IL6R: Life Technologies and Expression Analysis (LTEA) Assay for Interleukin 6 Receptor (IL6R) using HepaRG (AID 2283510);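 as to AC50: differentiated human HepaRG liver cells in serum-free induction medium; TaqMan qRT-PCR signal normalized to ACTB GAPDH and POLR2A housekeeping genes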
In short: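 Cells were thawed, plated and cultured 48 h, then medium was changed to serum-free induction medium. Chemicals were added in duplicate (100 uM top, half-log steps, 0.5% DMSO) for 48 h. Lysates were analyzed by qRT-PCR for IL6R expression.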

[15] = read-out: Potassium channel subfamily K member 1 (KCNK1), KCNK1 (gene 3775); test: LTEA_HepaRG_KCNK1: Life Technologies and Expression Analysis (LTEA) Assay for Potassium channel subfamily K member 1 (KCNK1) using HepaRG (AID 2283511)
In short: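 Human HepaRG cultures receive test chemicals for 48 h in 0.5% DMSO, top concentration 100 uM with half-log dilutions. Induction or suppression of KCNK1 mRNA relative to DMSO is derived by bidirectional fitting of qRT-PCR data.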

[16] = read-out: Keratin 19 (KRT19), KRT19 (gene 3880); test: LTEA_HepaRG_KRT19: Life Technologies and Expression Analysis (LTEA) Assay for Keratin 19 (KRT19) using HepaRG (AID 2283512)
In short: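 Readout is qRT-PCR of KRT19 mRNA, normalized to ACTB, GAPDH and POLR2A, from HepaRG cells treated 48 h with eight-point half-log dilutions topping at 100 uM. Activity in either direction is scored relative to 0.5% DMSO vehicle.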

[17] = read-out: JUN Transcription Factor, JUN (gene 3725); test: LTEA_HepaRG_JUN: Life Technologies and Expression Analysis (LTEA) Assay for JUN Transcription Factor using HepaRG (AID 2283513)
In short: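 Read-out is JUN transcript level by TaqMan qRT-PCR, normalized to ACTB, GAPDH and POLR2A, after 48 h chemical treatment of HepaRG cells. Concentration-response spanned eight half-log points up to 100 uM in 0.5% DMSO.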

[18] = read-out: Lipase C (LIPC), LIPC (gene 3990); test: LTEA_HepaRG_LIPC: Life Technologies and Expression Analysis (LTEA) Assay for Lipase C (LIPC) using HepaRG (AID 2283514)
In short: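 In this multiplexed gene-expression screen, human HepaRG cultures received test chemicals for 48 h across eight concentrations with 100 uM highest, in duplicate. Values reflect LIPC mRNA induction or suppression versus DMSO vehicle, from normalized qRT-PCR.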

[19] = read-out: Hypoxia-inducible factor 1-alpha (Homo sapiens) (UniProt Q16665); test: LTEA_HepaRG_HIF1A: Life Technologies and Expression Analysis (LTEA) Assay for Hypoxia-inducible factor 1 (HIF1A) Trancription factor using HepaRG (AID 2283503)
In short: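 HIF1A transcript level read by qRT-PCR (ACTB, GAPDH, POLR2A normalization) after 48 h chemical exposure of HepaRG cultures. Eight half-log concentrations, top 100 uM, 0.5% DMSO vehicle, duplicates; bidirectional curve fit against DMSO baseline.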

Measured: AC50

Hypoxia-inducible factor 1-alpha (Homo sapiens), sequence (Q16665 whole entry, looked up): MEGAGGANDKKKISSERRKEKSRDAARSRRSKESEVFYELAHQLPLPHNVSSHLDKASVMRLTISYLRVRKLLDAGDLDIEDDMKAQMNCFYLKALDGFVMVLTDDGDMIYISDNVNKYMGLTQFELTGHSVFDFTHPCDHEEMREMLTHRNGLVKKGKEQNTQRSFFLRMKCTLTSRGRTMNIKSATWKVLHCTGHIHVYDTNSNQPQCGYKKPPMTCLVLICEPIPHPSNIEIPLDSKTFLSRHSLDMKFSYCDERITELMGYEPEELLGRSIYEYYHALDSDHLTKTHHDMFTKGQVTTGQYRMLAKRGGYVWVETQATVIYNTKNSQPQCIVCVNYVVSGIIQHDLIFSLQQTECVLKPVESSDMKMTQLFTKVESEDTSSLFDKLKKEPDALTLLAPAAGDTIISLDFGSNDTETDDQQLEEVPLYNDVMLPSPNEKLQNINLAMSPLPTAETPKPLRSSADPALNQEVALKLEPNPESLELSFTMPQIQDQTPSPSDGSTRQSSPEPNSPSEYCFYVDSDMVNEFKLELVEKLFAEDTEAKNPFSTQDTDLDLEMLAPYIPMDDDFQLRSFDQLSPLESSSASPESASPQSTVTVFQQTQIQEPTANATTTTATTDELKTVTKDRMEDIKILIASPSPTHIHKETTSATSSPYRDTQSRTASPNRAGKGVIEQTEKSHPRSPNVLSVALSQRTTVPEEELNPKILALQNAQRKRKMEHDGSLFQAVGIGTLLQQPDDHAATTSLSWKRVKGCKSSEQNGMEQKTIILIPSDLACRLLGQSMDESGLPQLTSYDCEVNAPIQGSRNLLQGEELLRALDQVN

CCC(C)c1ccccc1O (stereo not drawn)
inactive: [1] | [2] | [3] | [4] | [5] | [6] | [7] | [8] | [9] | HGF (gene 3082) | [10] | [11] | [12] | [13] | [14] | [15] | [16] | [17] | [18]

CCCCCCCCCCCCOS(=O)(=O)O
active: [1] 87.6 µM | [8] 50 µM | [9] 86.6 µM | [12] 79.1 µM | [14] 93.1 µM | [16] 79.9 µM | [17] 50 µM | [18] 80.4 µM
inactive: [4] | [5] | [6] | [7] | [19] | HGF (gene 3082) | [11] | [13] | [15]

CS(=O)(=O)c1ccc([C@@H](CC2CCCC2)C(=O)Nc2cnccn2)cc1Cl
inactive: [4] | [5] | [7] | [8] | [19] | [13] | [14] | [15] | [16] | [17]
active: [1] 63.4 µM | [6] 50 µM | [9] 74.3 µM | [10] 32.8 µM | [11] 73.7 µM | [12] 75.2 µM | [18] 86.9 µM

N=C(N)c1ccc(OCCCCCOc2ccc(C(=N)N)cc2)cc1
active: [1] 4.05 µM | [2] 3.87 µM | [3] 6.66 µM | [4] 27.9 µM | [5] 4.37 µM | [7] 5.05 µM | [8] 26.5 µM | [19] 4.28 µM | [9] 7.77 µM | HGF (gene 3082) 13.8 µM | [10] 11.1 µM | [11] 10.9 µM | [12] 3.52 µM | [13] 9.85 µM | [14] 29.3 µM | [16] 31 µM | [17] 12.6 µM | [18] 3.64 µM
inactive: [6] | [15]

CN(C)CCOC(c1ccccc1)c1ccccc1
inactive: [1] | [4] | [5] | [6] | [7] | [8] | [9] | HGF (gene 3082) | [10] | [11] | [12] | [13] | [14] | [15] | [16] | [17] | [18]

CC(=O)Nc1ccc(O)cc1
inactive: [1] | [2] | [3] | [4] | [5] | [6] | [7] | [8] | [9] | [10] | [11] | [12] | [13] | [14] | [15] | [16] | [17] | [18]

O=C1NS(=O)(=O)c2ccccc21
inactive: [1] | [2] | [3] | [4] | [5] | [6] | [7] | [8] | [19] | [9] | HGF (gene 3082) | [10] | [11] | [12] | [13] | [14] | [15] | [16] | [17] | [18]

CCCCCCCCCCCCCCC
inactive: [1] | [2] | [3] | [4] | [5] | [6] | [7] | [8] | [19] | [9] | HGF (gene 3082) | [10] | [11] | [12] | [13] | [14] | [15] | [16] | [17] | [18]
